# A selection: hits, their analogues and other compounds. The true share with any hit is near 3.1%.
# S16 viability: cytotoxicity in S16 Pmp22-F2sN Schwann cells; S16 Pmp22-F2sN Schwann cells viability, CellTiter-Glo, 24 h; Potency, µM (top dose mostly 57.5 µM), for the others: at the highest dose activity change, negative = cytotoxicity, most hits filed as cytotoxic; 43,000 tested, 0.48% active; further: potency means the concentration at half of the fitted maximal effect; on the % scale 0 is the no-effect control and ±100 the full control effect; nearly all actives have a fitted effect of over 65% in size
#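 Used to flag compounds lowering reporter output through toxicity, this quantitative HTS measures ATP-based CellTiter-Glo luminescence in S16 Pmp22-F2sN Schwann cells after 24 h compound exposure at 37C.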
# PMP22 txn prim: modulators of PMP22 gene transcription in S16 Schwann cells. AID 1508649. S16 Pmp22-F2sN Schwann cells (luciferase reporters placed in the Pmp22 gene), FLuc/NLuc coincidence luminescence, 24 h. 43,000 tested, 2% active. Potency, µM (top dose mostly 57.5 µM), without a hit: at the highest dose activity change, negative = inhibition, actives largely listed as inhibitors; active means clear falling dose curves in both reporters; inconclusive means both reporters move, but less clearly or upward; inactive means either reporter flat; the % is the NLuc reporter signal; further: potency means the concentration at half of the fitted maximal effect; on the % scale 0 is the no-effect control and ±100 the full control effect
#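 qHTS, 1536-well. Cells seeded, compounds added by pin tool, 24 h 37C. Nano-Glo reagent 1 (lysis/FLuc), 10 min RT, read; Stop&Glo, 10 min RT, read NLuc.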
# p53null 39C tox: p53 null cell cytotoxicity, nonpermissive temperature | H1299 p53-null (neo) cells, 39C, ATPlite viability, 24 h | Potency, µM (highest dose often 46.1 µM), for inactives: at the top dose activity, negative = cell killing, most hits filed as cytotoxic | 55,000 tested, 0.97% active | AID 904;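 further: potency means the concentration at half of the fitted maximal effect; 0% = DMSO only and -100% = full killing by 100 µM tamoxifen; nearly all actives have a fitted effect of over 50% in size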
#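 Temperature-shift cytotoxicity format: compound titrations on p53-null or A138V-expressing H1299 cells held 24 hr at 39C, cell ATP then measured, AC50 from Hill model.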
# mTORC1 inh: mTORC1 pathway inhibition measured by phospho-rpS6. AID 493208. 44,000 tested, 0.78% active. Potency, µM (titrated, usually from 38.3 µM), for the others: at the top dose activity change, negative = inhibition, actives largely listed as inhibitors. Tsc2-/- p53-/- MEF, phospho-rpS6 immunofluorescence/PI, 24 h;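 further: potency means the concentration at half of the fitted maximal effect; plate controls were DMSO for no effect and rapamycin for full effect; nearly all actives have a fitted effect of over 50% in size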
#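 Tsc2-/-, p53-/- mouse embryonic fibroblasts (empty-vector line) exposed to compound 24 hrs at 37 C, fixed, immunostained for phospho-rpS6 and counterstained with propidium iodide. Acumen laser scanning gives % positive cells from Alexa 488/PI ratio, thresholded using 7.5 nM rapamycin; PI count gives viability.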
# p53null 32C kill: p53 null cell cytotoxicity, permissive temperature; H1299-neo p53 null cells, ATP luminescence, 24 h, 32C; Potency, µM (top dose mostly 46.1 µM), without a hit: at the highest dose activity change, negative = cytotoxicity, actives largely listed as cytotoxic; 55,000 tested, 0.62% active; AID 903;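 further: potency means the concentration at half of the fitted maximal effect; 0% = DMSO only and -100% = full killing by 100 µM tamoxifen; nearly all actives have a fitted effect of over 55% in size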
#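 AC50 values derive from Hill modelling of qHTS concentration-response data (up to 46 uM) in H1299-neo cells. Cells were treated 24 h at 32C following overnight attachment at 37C; viability was read as cellular ATP.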
# OvCa metastasis: ovarian cancer metastasis inhibition, 3D TME model | SKOV3ip1-GFP adhesion/invasion on 3D omental model, fluorescence | 46,000 tested, 0.1% active | Potency, µM (highest dose often 45.8 µM), for the others: at the top dose activity change, negative = inhibition, hits mostly inhibitors;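 further: potency means the concentration at half of the fitted maximal effect; plate controls were DMSO wells for no effect and tomatine positive control wells for full effect; nearly all actives have a fitted effect of over 65% in size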
#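 Adhesion/invasion was scored as fixed GFP-labeled SKOV3ip1 cell counts (488/509 nm), normalized to DMSO and tomatine controls. Cancer cells in serum-free medium, with four compound doses (0.36-46 umol/L), sat 2 hr at RT then 16 hr at 37 C on a 48 hr fibroblast/mesothelial/ECM culture.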
# NLuc sat counter: inhibits NanoLuc at saturating substrate, PMP22 counter-screen. Potency, µM (series often up to 57.5 µM), for inactives: at the top dose activity change, negative = inhibition, most hits filed as inhibitors. shares compounds with PMP22 txn prim. 690 tested, 4% active. AID 1508638. Secreted NLuc enzyme (filtered S16 cell medium), Nano-Glo luminescence; further: potency means the concentration at half of the fitted maximal effect; on the % scale 0 is the no-effect control and ±100 the full control effect
# NLuc Km ctr: counter-screen for PMP22 expression modulators: NanoLuc inhibition at Km; AID 1508639; secreted NLuc enzyme, coelenterazine luminescence, Km conditions; Potency, µM (highest dose often 57.5 µM), without a hit: at the top dose activity change, negative = inhibition, hits mostly inhibitors; 690 tested, 5% active; shares compounds with PMP22 txn prim; further: potency means the concentration at half of the fitted maximal effect; on the % scale 0 is the no-effect control and ±100 the full control effect
# FLuc counter: firefly luciferase enzyme inhibition artifact for PMP22 screen | purified P. pyralis FLuc, luminescence, 10 min | AID 1508640 | shares compounds with PMP22 txn prim | Potency, µM (doses to about 57.5 µM), inactives show at the top dose activity, negative = inhibition, actives largely listed as inhibitors | 690 tested, under 10 active; further: % of control where 0% means no effect
# Target sequence (P08659 whole entry, looked up): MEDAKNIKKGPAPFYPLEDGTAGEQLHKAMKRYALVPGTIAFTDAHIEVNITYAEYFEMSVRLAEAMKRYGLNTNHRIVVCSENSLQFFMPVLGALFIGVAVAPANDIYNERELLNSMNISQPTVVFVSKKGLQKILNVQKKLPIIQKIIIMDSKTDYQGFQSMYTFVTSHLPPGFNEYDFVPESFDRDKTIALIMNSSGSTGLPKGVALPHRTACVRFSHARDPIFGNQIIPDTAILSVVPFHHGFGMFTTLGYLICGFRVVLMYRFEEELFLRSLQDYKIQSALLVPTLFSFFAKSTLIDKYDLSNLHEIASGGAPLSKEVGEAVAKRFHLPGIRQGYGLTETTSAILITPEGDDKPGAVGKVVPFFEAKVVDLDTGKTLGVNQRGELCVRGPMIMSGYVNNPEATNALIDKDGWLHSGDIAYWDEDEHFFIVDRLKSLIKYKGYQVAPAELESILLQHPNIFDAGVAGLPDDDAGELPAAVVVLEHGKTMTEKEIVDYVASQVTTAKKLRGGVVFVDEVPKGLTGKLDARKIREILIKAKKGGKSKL
# S16 viab conf: S16 Schwann cell cytotoxicity, confirmatory. 690 tested, 7% active. S16 Schwann cells viability, CellTiter-Glo ATP luminescence, 24 h. shares compounds with PMP22 txn prim. Potency, µM (highest dose often 57.5 µM), for inactives: at the highest dose activity change, negative = viability loss, hits mostly cytotoxic. AID 1508641; further: potency means the concentration at half of the fitted maximal effect; on the % scale 0 is the no-effect control and ±100 the full control effect
# PMP22 txn cnf: PMP22 transcription modulation, confirmatory; Potency, µM (doses to about 57.5 µM), for the others: top-dose activity change, negative = inhibition, actives largely listed as inhibitors; 690 tested, 22% active; shares compounds with PMP22 txn prim; AID 1508646; S16 Schwann cells Pmp22-F2sN, dual luciferase, 24 h; active means clear falling dose curves in both reporters; inconclusive means both reporters move, but less clearly or upward; inactive means either reporter flat; the % is the FLuc reporter signal; further: potency means the concentration at half of the fitted maximal effect
# PMP22 prot conf: confirmation of modulators of rat PMP22 protein expression; shares compounds with PMP22 txn prim; S16 Schwann cells Pmp22-HiBiT, luminescence, 48 h; Potency, µM (doses to about 27.9 µM), without a hit: at the highest dose activity change, negative = inhibition, actives largely listed as inhibitors; 95 tested, under 10 active
# Target sequence (P25094 whole entry, looked up): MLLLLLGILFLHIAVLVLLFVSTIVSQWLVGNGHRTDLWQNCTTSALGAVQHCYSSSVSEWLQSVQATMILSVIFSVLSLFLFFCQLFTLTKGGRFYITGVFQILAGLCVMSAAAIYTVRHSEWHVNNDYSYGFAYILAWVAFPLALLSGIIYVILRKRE
# * hit, by the source's call; i = inactive; ? = inconclusive; · = not tested or not shown. Unless noted, the call rests on the fitted dose curve; in most records, active means well fitted curve in the direction sought with a large enough effect; inconclusive means small, poorly fitted or top-dose-only effect, or another doubt; inactive means no such curve, though single readings can be large; an effect the other way counts as inactive or inconclusive.
SMILES,S16 viability,PMP22 txn prim,p53null 39C tox,mTORC1 inh,p53null 32C kill,OvCa metastasis,NLuc sat counter,NLuc Km ctr,FLuc counter,S16 viab conf,PMP22 txn cnf,others
COc1ccc(OC)c(NC(=O)CSc2c3c(nc4ccccc24)CCCC3)c1,?,9.5µM*,98%,?,21%,?,?,?,4%,?,12µM*,PMP22 prot conf=?
COc1c(Cl)cc2c([nH]c3cnccc32)c1NC(=O)c1cccnc1C,·,·,·,·,·,-1%,·,·,·,·,·,
COc1ccc(N2CCN(C(=O)c3cccc(-n4c(C)nc5cccnc54)c3)CC2)cc1,-18%,?,3%,-12%,-7%,-6%,·,·,·,·,·,
Cc1ccc(NS(=O)(=O)c2ccc3nc(-c4ccccc4)[nH]c3c2)c(Br)c1,-4%,-4%,-21%,-20%,-6%,3%,·,·,·,·,·,
Cc1cc(OCCCc2c(C(=O)O)n(Cc3cccnc3)c3c(-c4c(COc5ccc(N6CCN([S+](C)(=O)[O-])CC6)cc5)nn(C)c4C)cccc23)cc(C)c1Cl,·,·,·,·,·,-3%,·,·,·,·,·,
O=C(NCCc1ccccc1)c1c[nH]c2ccc(S(=O)(=O)Nc3ccccc3F)cc2c1=O,-7%,?,-4%,-9%,2%,1%,-22%,-18%,-14%,-17%,-10%,
CCOC(=O)C1CCN(c2nc(-c3ccc(Br)cc3)nc3ccccc23)CC1,?,15µM*,9%,-1%,-13%,i,-4%,-3%,5%,-4%,-9%,
CCOc1ccc(-c2nc(CSCC(=O)NCCc3ccccc3)c(C)o2)cc1,-29%,?,37%,3%,1%,-4%,?,?,19µM*,-24%,-90%,
O=C(Cn1c(-c2cccs2)cc2ccccc21)NCCCN1CCN(c2ccc(F)cc2)CC1,-10%,10µM*,4%,?,-8%,13%,-10%,-3%,5%,?,?,PMP22 prot conf=?
Cc1cccc(CNC(=O)c2cnc3sc(N4CCCCCC4)nn3c2=O)c1,4%,?,26%,-3%,-14%,i,-1%,4%,3%,23%,-5%,
O=C(CCS(=O)(=O)c1nc(-c2cccs2)cc(C(F)(F)F)n1)Nc1ccc(Br)cc1,?,6.4µM*,47%,?,5%,3.2µM*,-7%,?,-3%,?,11µM*,PMP22 prot conf=65%
Cn1c(=O)c(-c2c(Cl)cccc2Cl)cc2cnc(Nc3cccc(C(=O)O)c3)nc21,·,·,·,·,·,5%,·,·,·,·,·,
COc1ccc(-c2noc(CSc3nnc(C)n3-c3ccc(OC)cc3)n2)cc1,-11%,?,-17%,-3%,-10%,16%,·,·,·,·,·,
CCC(=O)N1CCc2cc(S(=O)(=O)CCC(=O)Nc3ccc(Cl)c(C(F)(F)F)c3)ccc21,-16%,11µM*,-6%,-12%,14%,i,-6%,5%,7%,-1%,18µM*,PMP22 prot conf=?
CCN(Cc1ccccc1)C(=O)c1nn(-c2ccc(OC)cc2)c(=O)c2c1c1ccccc1n2C,?,19µM*,4%,1%,30%,2%,-18%,-4%,3%,21%,-42%,
Fc1ccc(C(c2ccc(F)cc2)N2CCN(CC=Cc3ccccc3)CC2)cc1,·,·,·,·,·,-7%,·,·,·,·,·,
Cc1cccc(-c2nnn3c2nc(NCCC(C)C)c2ccccc23)c1,8%,13µM*,17%,-2%,-3%,28%,-2%,0%,-1%,16%,-1%,
Cc1ccc(C)c(Nc2nn3c(=O)c4ccc(C(=O)NCCc5ccccc5)cc4nc3s2)c1,17%,13µM*,-16%,1%,-9%,i,?,-2%,-1%,19µM*,11µM*,
COc1ccc(C)cc1NC(=O)c1cc(S(=O)(=O)N2CCN(c3cccc(C)c3C)CC2)ccc1F,-10%,?,19%,?,-15%,i,-2%,5%,-3%,-4%,7%,
CC(C)c1cnn2c(NCc3ccccc3)cc(N[C@@H](CO)[C@H](O)CO)nc12,·,·,·,·,·,20%,·,·,·,·,·,
COc1ccc(-c2cc(C(F)(F)F)nc(S(C)(=O)=O)n2)cc1,?,20µM*,?,15µM*,?,?,-16%,14µM*,-9%,?,16µM*,PMP22 prot conf=4%
CN1CCC[C@H]1CCO[C@](C)(c1ccccc1)c1ccc(Cl)cc1,·,·,·,·,·,3%,·,·,·,·,·,
COc1ccc(C2c3c(-c4ccccc4O)n[nH]c3C(=O)N2CCc2ccccc2)cc1 (centres undefined),?,?,?,?,44%,i,·,·,·,·,·,
COc1cc(Cl)c(NS(=O)(=O)c2cc(-c3cc(C)no3)ccc2OC)c(OC)c1,0%,-24%,-7%,?,21%,5%,·,·,·,·,·,

# Screening data: PubChem, National Center for Advancing Translational Sciences (NCATS)
